# Assay outcomes: PubChem, National Center for Advancing Translational Sciences (NCATS)
# An excerpt weighted towards active compounds, which were near 21% of everything screened.
# Pf growth 48h: Primary qHTS for delayed death inhibitors of the malarial parasite plastid, 48 hour incubation; P. falciparum luciferase growth in erythrocytes, 48 h; Potency, µM (series often up to 28.7 µM), hits mostly inhibitors; 310,000 compounds, 5.9% hits
#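 A one-generation exposure of luciferase-tagged malaria parasites in RPMI 1640/Albumax erythrocyte culture, 37 C and 5% CO2. Inhibition is inferred from decreased luminescence after adding detection reagent.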
# Cycloheximide cs: Cycloheximide Counterscreen for Small Molecule Inhibitors of Shiga Toxin; cell reporter, cycloheximide protein synthesis inhibition counterscreen; max response, %; 300,000 compounds, 12% hits; in the data active means max response mostly above about 13%, no sharp cut-off; inactive means mostly below about 14%; further: read at 38.3 µM for the half of the compounds with a filed dose
# Pf growth 96h: Primary qHTS for delayed death inhibitors of the malarial parasite plastid, 96 hour incubation. P. falciparum luciferase reporter growth, 96 h. Potency, µM (doses to about 28.7 µM), usual class: inhibitors. 320,000 compounds, 6.9% hits. AID 504834, 2011
#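 Parasite growth measured via integrated firefly luciferase reporter in P. falciparum. Infected erythrocytes at 2% hematocrit, 0.05% parasitemia final were treated 96 hours at 37 C under 5% CO2, and luminescence was read.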
# NS1 inh: qHTS Assay for Inhibitors of Influenza NS1 Protein Function. Potency, µM (highest dose often 46.1 µM). 270,000 compounds, 0.4% hits; calls by dose curve; further: actives are rising curves; nearly all actives have a fitted effect of over 50% in size
#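 Growth recovery, yeast-based: influenza A NS1 expressed in S. cerevisiae causes slow growth, and suppressors are detected by OD600. The parent strain without NS1 is used as positive control.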
# FBPA Giardia inh: qHTS Assay for Inhibitors of Fructose-1,6-bisphosphate Aldolase from Giardia Lamblia | purified Giardia FBPA | Potency, µM (highest dose often 59.6 µM), hits mostly inhibitors | 290,000 compounds, 0.71% hits | AID 2451, 2010; further: nearly all actives have a fitted effect of over 55% in size
# Target sequence (A8B2U2 whole entry, looked up): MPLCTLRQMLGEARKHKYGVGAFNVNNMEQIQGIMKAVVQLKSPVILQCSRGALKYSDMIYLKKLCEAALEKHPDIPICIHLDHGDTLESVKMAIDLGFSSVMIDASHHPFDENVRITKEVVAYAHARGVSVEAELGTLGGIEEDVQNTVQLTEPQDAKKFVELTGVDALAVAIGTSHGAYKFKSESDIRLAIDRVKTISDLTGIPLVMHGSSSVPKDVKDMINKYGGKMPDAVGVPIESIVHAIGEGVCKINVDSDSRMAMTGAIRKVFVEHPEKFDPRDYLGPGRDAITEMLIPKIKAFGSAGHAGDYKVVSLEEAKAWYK
#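 Giardia FBPA (40 nM reagent) was preincubated 10 min at RT with compound (up to 57.5 uM final), then substrate plus GAPDH/TPI/NAD/arsenate coupling system with diaphorase/resazurin was added; resorufin fluorescence (525/598 nm) was read after 20 min.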
# Shiga inhibitor: A qHTS for Small Molecule Inhibitors of Shiga Toxin | Vero cells, Shiga toxin protein synthesis inhibition reporter | inhibition, % at 38.7 µM | 290,000 compounds, 9.2% hits; in the data active means inhibition mostly above about 28%, no sharp cut-off; inactive means mostly below about 43%
# Numbers stand for hits; - = inactive; ? = inconclusive; . = no result given; [ ] = remark or other dose. Unless noted, the call rests on the fitted dose curve; in most records, active means well fitted curve in the direction sought with a large enough effect; inconclusive means small, poorly fitted or top-dose-only effect, or another doubt; inactive means no such curve, though single readings can be large; an effect the other way counts as inactive or inconclusive.
SMILES,Pf growth 48h,Cycloheximide cs,Pf growth 96h,NS1 inh,FBPA Giardia inh,Shiga inhibitor
CC(C)c1ccccc1NC(=O)c1cnccn1,-,-,.,-,-,-
c1ccc(C2C3=C(Nc4ncnn42)c2ccccc2CCC3)cc1 (stereo unspecified),-,-,5.22µM,-,-,-
CC(NC(=O)c1c(O)c2ccccc2[nH]c1=O)c1ccccc1 (stereo unspecified),?,-,-,-,-,.
CSC1=NNC(c2ccc(C(C)(C)C)cc2)=NN1,-,32.9,-,-,-,96.3
CC(C)N(Cc1nc2ccccc2c(=O)[nH]1)C(=O)c1ccc(NC(=O)CSc2nnnn2C)cc1,?,.,13µM,.,.,.
CCOC(=O)c1cc(-c2ccccc2)sc1NC(=O)C(C)N1C(=O)NC(C)(c2ccc(Cl)cc2)C1=O (stereo unspecified),.,-,9.3µM,-,-,-
Cc1ccc(C2=Nc3ccccc3N(C(=O)c3ccccc3)C(C)C2)cc1 (stereo unspecified),?,-,12µM,-,-,-
CN(C)CCCCOc1ccc(Br)cc1Cl,?,14.2,-,-,-,-
O=C(Cc1ccsc1)NNC(=O)c1cccc(Cl)c1,-,-,-,-,.,-
CCCCCC/C=C1\CC(C(=O)OCC)Oc2ccccc21 (stereo unspecified) (tested in a mixture with another compound),.,-,.,.,-,-
COc1cccc(NC(=O)Cc2nnc(SCC(=O)NC3CCCCC3)n2C)c1,-,-,-,-,-,-
CCOc1ccc(-c2nnc(Nc3ccc(OC)c(C(=O)N4CCCCC4)c3)c3ccccc23)cc1,4.15µM,-,1.17µM,-,-,-
COC(=O)c1ccc2c(=O)n(CC3CCCO3)c(SCC(=O)Nc3ccccc3OC)nc2c1 (stereo unspecified),?,-,-,-,-,-
c1ccc(CCc2ccccc2-c2nc(-c3cccnc3)no2)cc1,13µM,-,?,-,-,-
O=C(O)C1CCCN(S(=O)(=O)c2ccc(-c3ccc(=O)[nH]n3)s2)C1 (stereo unspecified),-,-,?,-,.,-
CC[C@@H](C)[C@H](NC(=O)OC(C)(C)C)c1nnc(S(=O)(=O)Cc2cc(C)ccc2C)o1,-,18,-,-,-,-
C=CCNc1nc(-c2ccc([N+](=O)[O-])cc2)cs1,-,56.0,-,-,-,62.7
Cc1n[nH]c(C)c1S(=O)(=O)N(CC(=O)Nc1ccc2c(c1)OCCO2)c1ccc(C(C)C)cc1,.,26,?,-,-,-
O=c1c2c(nc3c(-c4ccccc4)c[nH]n13)CCC2,-,-,-,-,-,-
CCOC(=O)N1CCN(c2ncnc3c2oc2nc(CC(C)C)c4c(c23)CCC4)CC1,.,.,.,-,.,.
COc1ccc(CN(C(=S)Nc2ccccc2)C2CC(=O)N(c3ccc(F)cc3)C2=O)cc1 (stereo unspecified),?,31,?,-,-,-
Cn1cc([N+](=O)[O-])c(C(=O)Nc2ccc(-c3nc4ccccc4o3)cc2)n1,-,39,-,-,-,69
CCN(CC1COc2ccccc2O1)C(=S)NC1CC2CCC1C2 (stereo unspecified),-[5.75 µM],-,?,-,-,-
COC(=O)C(CCSC)NC(=O)Cn1ncc2c(=O)oc3ccc(C)cc3c21 (stereo unspecified),-,-,15µM,-,-,-
O=C(NCc1ccc(F)cc1)c1cnccn1,-,10,-,-,-,-
SMILES,Pf growth 48h,Cycloheximide cs,Pf growth 96h,NS1 inh,FBPA Giardia inh,Shiga inhibitor
CCOc1ccccc1NC=C1C(=O)OC(C)(C)OC1=O,-,-,-,-,-,-
CCn1cc(-c2csc(N)n2)c(C)n1,-,-,?,.,-,-
Cc1cccc(C)c1N(CC(=O)NC1CCCCC1)C(=O)c1csnn1,-,-,-,-,-,-
Cc1c(CCO)c(=O)[nH]n1S(=O)(=O)c1ccc([N+](=O)[O-])cc1,-,-,-,-,-,-
Cc1cc(C(=O)NCCc2ccccc2)c2cc(F)ccc2n1,-,-,-,-,-,-
CC(SC1=NCCS1)C(=O)Nc1nnc(-c2ccc(F)cc2)s1 (stereo unspecified),-,-,-,-,-,-
Cc1cc(-c2nnc(SCC(=O)Nc3nccs3)o2)no1,?,20,-,?,-,43
CC(C(=O)N1CCOCC1)N1C(=O)c2ccccc2C1=O (stereo unspecified),-,-,.,?,-,-
COc1ccc(OC)c(CNC(=O)C2CCN(S(=O)(=O)N3CCC(C)CC3)CC2)c1,-,-,12µM,-,-,-
O=C(Nc1ccccc1)c1cc(S(=O)(=O)NCc2ccncc2)ccc1Cl,-,-,12µM,-,.,-
